# CtBP-E1A blk: blocks the CtBP interaction with E1A | AID 651724 | hit rate 0.49% among 340,000 | AlphaScreen GST-E1A/His-CtBP binding, 1536-well; active compounds read low | activity change, % (no concentration beside the values); in the data active means activity change below about -65%; inconclusive means mostly about -30% to -63%
#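 GST-E1A and His-tagged CtBP (125 nM each as 5X stock) were preincubated with pin-transferred compound for 2 h at 37 °C in the dark, then glutathione donor and nickel acceptor beads were added for 1 h before AlphaScreen reading.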
# JMJD2A Tudor: blocks the human JMJD2A Tudor domain; O75164; AlphaScreen JMJD2A-Tudor / H3K4me3 peptide binding; Potency, µM (doses to about 114 µM), usual class: inhibitors; hit rate 4.4% among 390,000; AID 504339; further: nearly all actives have a fitted effect of over 50% in size
# G9a block: inhibitors of human histone lysine methyltransferase G9a; Potency, µM (highest dose often 102 µM), usual class: inhibitors; G9a H3K9 monomethylation, AlphaScreen, 2 h; hit rate 8.8% among 350,000; Q96KQ7; further: nearly all actives have a fitted effect of over 75% in size
#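 Methyltransferase reactions run at room temperature for 2 h (20 nM enzyme, 500 nM biotin-H3K9 peptide, 20 uM SAM) after a 15 min compound preincubation; product detected by AlphaScreen beads and anti-H3K9me1 antibody.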
# Six1-Eya2 blk: Six1/Eya2 interaction inhibition; Q15475+O00167; AlphaScreen GST-Six1/His-Eya2 binding, biochemical; active compounds read low; activity change, % (test concentration not listed); hit rate 0.56% among 360,000; AID 651725; in the data active means activity change below about -65%; inconclusive means mostly about -30% to -63%
#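 Compounds are tested against tagged Six1 and Eya2 proteins bridged by glutathione donor and nickel acceptor beads; after a one-hour incubation at 37 °C without light, AlphaScreen emission is recorded.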
# HP1b chromo inh: blocks HP1-beta chromodomain binding to methylated histone tails; hit rate 0.56% among 390,000; AID 540317; Potency, µM (titrated, usually from 114 µM), hits mostly inhibitors; P83916; AlphaScreen HP1-beta / biotin-H3K9me3 peptide binding; further: nearly all actives have a fitted effect of over 70% in size
#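 AlphaScreen: HP1-beta (50 nM) preformed 30 min with biotin-H3(1-18)K9me3 peptide (50 nM) in PBS pH 7.4, 0.01% Tween-20. Compound added for 30 min at RT, then streptavidin donor/nickel chelate acceptor beads (10 ug/mL) for 30 min.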
# BAZ2B block: BAZ2B (human) inhibition. AlphaScreen BAZ2B-H3K14Ac peptide displacement. Potency, µM (titrated, usually from 114 µM), hits mostly inhibitors. hit rate 4.4% among 360,000. AID 504333; further: nearly all actives have a fitted effect of over 60% in size
#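 Complex of BAZ2B and biotin-H3K14Ac (50 nM apiece) forms over 30 min at RT, then faces library compounds up to 110 uM for another 30 min; AlphaScreen beads added, 20 min dark incubation, luminescence read.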
# A number is an active result; 0 = inactive; ? = inconclusive; - = no result given; [ ] = another dose, or the depositor's remark. The list is not random: actives were taken first. Their share in the collection is about 10%. Unless noted, the call rests on the fitted dose curve; in most records, active means well fitted inhibition curve with a large enough effect; inconclusive means small, poorly fitted or top-dose-only effect; inactive means no such curve, though single readings can be large or run the other way.
SMILES,CtBP-E1A blk,JMJD2A Tudor,G9a block,Six1-Eya2 blk,HP1b chromo inh,BAZ2B block
Cc1oc2ncnc(N3CCOCC3)c2c1C(=O)Nc1ccc(Br)cc1F,-,0,0,-,0,0
CSC(=Nc1ccccc1)C1=C(O)COC1=O,0,0,?,0,0,0
CCOC(=O)c1c(-c2ccccc2)csc1NC(=O)c1cc(-c2ccc(C)c(F)c2)on1,-,0,0,-,0,0
Fc1ccc(C(c2nnnn2Cc2cccs2)N2CCN(c3ccccc3)CC2)cc1 (stereo not given),0,0,0,0,0,0
CCc1ccc(-c2cc3c(=O)n(CC(=O)NCCCN4CCN(CC)CC4)nc(C)n3n2)cc1,0,0,0,0,0,0
Cn1c(CSc2nc3ccccc3s2)n[nH]c1=S,0,32µM,2.5µM,0,0,0
Cc1ccc(/C=N/n2c(-c3ccccc3)n[nH]c2=S)cc1,0,79µM,1.1µM,0,0,0
COc1ccc(CNC(=O)C2CCN(S(=O)(=O)c3cn(C)cn3)CC2)cc1,-,0,0[12.7 µM],-,0,0
O=C(N/N=C/c1ccoc1)c1ccccc1,0,0,0,0,0,56µM
COc1cccc(-c2nnc(-c3ccccc3NC(=O)c3ccc(C(C)(C)C)cc3)o2)c1,0,0,0,0,0,0
Cc1nnc(CN(C)C(=O)CC2C(=O)NCCN2Cc2ccccc2C)o1 (stereo not given),0,0,35µM,0,0,0
NC1=NC(=O)/C(=C/c2ccc(Br)cc2)S1,-,0,0[0.501 µM],0,0,0
CN(C)CCN(Cc1ccco1)C(=O)c1cc2c(Cl)nc3ccccc3c2s1,0,?,?,0,0,0
OC(c1ccccc1)(c1ccccc1)C1CCN(CCCOc2ccc3c(c2)CCCC3)CC1,0,-,-,0,-,-
COc1ccc(N(CC(=O)Nc2cccc(Cl)c2)S(=O)(=O)c2c(C)[nH]c(=O)[nH]c2=O)cc1,-,0,?,-,0,0
COc1cc(C=C2C(=O)c3ccccc3C2=O)cc(OC)c1,0,0,-,0,0,0
CC1(C)CC(=O)C=C(N2CCNCC2)C1,0,0,0,0,0,0
COc1ccc(C(=O)N2CCN(Cc3ccccc3[N+](=O)[O-])CC2)cc1,0,22µM,16µM,0,?,50µM
Cc1ccc(S(=O)(=O)c2nc(-c3cccs3)oc2NCCCN(C)C)cc1,0,0,0,0,0,0
COc1cccc(C2=NN(C(=O)c3ccco3)C(c3ccco3)C2)c1 (stereo not given),0,0,45µM,0,0,?
COc1ccc(Nc2c3c(nc4ccccc24)CCCC3)cc1OC,0,?,0,0,?,?
COc1cccc(C(=O)N2CCN(Cc3ccccc3C(F)(F)F)CC2)c1,0,0[11.4 µM],3.5µM,0,?,28µM
COc1ccc2oc(C(=O)NCc3cc(OC)c(OC)cc3OC)c(C)c2c1,0,35µM,?,0,?,?
COC(=O)C1=C[C@@H](C(=O)OC)C2C3=C(C(=O)[C@@]2(C)NC(=O)c2ccccc2)[C@H](C)[C@@H]2C(=O)N(C)C(=O)[C@@H]2[C@@H]3C1 (stereo not given in full),-,0,-,-,0,-
Cc1nc2ccccn2c1C(=O)NNC(=O)Nc1ccccc1,0,0,50µM,0,0,0
SMILES,CtBP-E1A blk,JMJD2A Tudor,G9a block,Six1-Eya2 blk,HP1b chromo inh,BAZ2B block
CCOC(=O)N1CCc2c(sc3c2c(=O)n(-c2ccccc2)c(=O)n3CC(=O)Nc2ccc(OC)cc2OC)C1,-,0,0,-,0,0
CCN1CCN(c2ccc(NC(=O)c3ccc4c(c3)OCCO4)cc2C)CC1,0,0,7.94µM,0,0,?
COc1cccc(C2c3c(oc4ccccc4c3=O)C(=O)N2CCCN2CCOCC2)c1 (stereo not given),0,0,50.1µM,0,0,0
COCc1n[nH]c(=S)n1-c1ccccc1,0,39.8µM,39.8µM,0,0,0
N#CC1=C(N)Oc2c(oc(CO)cc2=O)C1c1cccs1 (stereo not given),0,28µM,45µM,0,0,0
Cc1ccc(C)c(NC(=O)Cn2c(SCC(=O)NCc3ccccc3)nc3ccccc32)c1,-,0,0,-,0,0

# Screens as filed in PubChem BioAssay.
